Shown are actives, neighbours in structure and some others; about 0.9% of the full set was active somewhere.
TcdB inh – inhibitors of Clostridioides difficile toxin B glycohydrolase; P18177; TcdB glycohydrolase enzymatic assay, plate reader; inhibition, % at 9.99 µM; 350,000 compounds, 0.24% hits; AID 652162; in the data active = inhibition above about 10%
Rv3671c inh – inhibits the M. tuberculosis serine protease Rv3671c; P9WHR9; inhibition, % at 5.96 µM; 320,000 compounds, 0.048% hits; AID 2606; in the data active = inhibition above about 38%;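 also: extracellular domain of Rv3671c used as enzyme; 0% = enzyme with DMSO and 100% = no enzyme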
Mtb BioA inh – inhibitors of Mycobacterium tuberculosis BioA enzyme. inhibition, % at 9.99 µM. AID 602481. 360,000 compounds, 0.096% hits. purified M. tuberculosis BioA enzyme, plate reader; in the data active = inhibition above about 40%
RecA splice inh – inhibitors of M. tuberculosis RecA intein splicing. P9WHJ3. cell-free RecA intein splicing, fluorescence. inhibition, % (test concentration not listed). 290,000 compounds, 0.75% hits. AID 2221; in the data active = inhibition above about 30%;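 also: 0% = vehicle wells and 100% = reference inhibitor control wells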
Target sequence (P9WHJ3 whole entry, looked up, canonical isoform): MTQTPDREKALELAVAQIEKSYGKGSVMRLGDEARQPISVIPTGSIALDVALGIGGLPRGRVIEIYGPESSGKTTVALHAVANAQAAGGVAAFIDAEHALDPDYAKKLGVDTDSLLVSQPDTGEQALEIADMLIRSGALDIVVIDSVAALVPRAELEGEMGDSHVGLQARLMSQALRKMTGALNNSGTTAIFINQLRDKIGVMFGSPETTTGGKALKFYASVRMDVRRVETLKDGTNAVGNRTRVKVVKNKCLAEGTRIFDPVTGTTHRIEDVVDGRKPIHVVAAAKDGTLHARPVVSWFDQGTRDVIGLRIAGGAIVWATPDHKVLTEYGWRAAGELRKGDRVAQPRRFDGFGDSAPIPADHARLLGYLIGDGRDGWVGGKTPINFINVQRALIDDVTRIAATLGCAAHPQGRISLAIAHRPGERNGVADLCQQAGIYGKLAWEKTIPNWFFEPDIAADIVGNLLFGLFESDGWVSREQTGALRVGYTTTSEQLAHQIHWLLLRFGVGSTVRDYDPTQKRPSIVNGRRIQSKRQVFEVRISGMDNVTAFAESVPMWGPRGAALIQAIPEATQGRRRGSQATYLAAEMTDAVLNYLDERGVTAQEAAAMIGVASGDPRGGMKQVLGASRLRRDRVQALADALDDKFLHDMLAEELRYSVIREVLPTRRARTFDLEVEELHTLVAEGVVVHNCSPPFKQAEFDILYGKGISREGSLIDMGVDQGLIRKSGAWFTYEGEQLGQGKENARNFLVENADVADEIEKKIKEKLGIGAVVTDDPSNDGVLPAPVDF
FadD28 FP inh – blocks FadD28 binding to the bisubstrate probe. inhibition, % at 12.5 µM. 360,000 compounds, 0.22% hits. fluorescence polarization; in the data active = inhibition above about 8.5%, passing the limit was not always enough
Mtb UGM inh – blocks M. tuberculosis UGM enzyme; P9WIQ1; AID 504406; inhibition, % at 10 µM; 320,000 compounds, 0.06% hits; purified UGM, fluorescence polarization probe displacement; in the data active = inhibition above about 10%, passing the limit was not always enough
GFP chromo cs – counter-screen: blocks GFP chromophore formation | cell-free GFP chromophore formation, fluorescence | AID 434968 | 2,100 compounds, 83% hits | shares compounds with RecA splice inh | EC50, µM; call rule not given here
Numbers without * were called inactive; nt = not tested or not shown.

SMILES	TcdB inh	Rv3671c inh	Mtb BioA inh	RecA splice inh	FadD28 FP inh	Mtb UGM inh	GFP chromo cs
c1ccc(CN=C2NN=C(c3ccccc3)CS2)cc1	0	-1	nt	6	0	2	nt
Cc1[nH][nH]c(=O)c1C(c1cc([N+](=O)[O-])ccc1O)c1c(C)[nH][nH]c1=O	-2	-17	0	96*	-2	3	0.53*
COc1ccc(Cl)cc1NC(=O)CSc1nnc(CNC(=O)c2ccco2)o1	0	-2	0	2	-2	1	nt
COc1ccc(-c2cc(=O)[nH][nH]2)cc1	nt	-102	8	98*	-3	1	1.9*
O=C1c2ccccc2-c2onc3ccc(Oc4ccccc4)c1c23	nt	-62	1	86*	-2	1	0.81*
CCCNC(=O)Nc1ccc2c(c1)C(=O)N(C)C[C@@H](OC)[C@@H](C)CN(C(=O)C1CCCCC1)[C@H](C)CO2	nt	nt	-5	nt	nt	nt	nt
O=C(C[C@@H]1C[C@H]2c3cc(NC(=O)CC4CC4)ccc3O[C@H]2[C@H](CO)O1)NCc1ccncc1	0	nt	0	nt	nt	nt	nt
COc1ccccc1NC(=O)N1C[C@@H](C)[C@H](OC)CN(C)C(=O)c2ccc(NC(=O)c3ccccn3)cc2OC[C@H]1C	-2	nt	0	nt	nt	nt	nt
CCCCC(=O)NC(c1cccc([N+](=O)[O-])c1)c1c(OC(C)=O)ccc2ccccc12 (stereo not given)	nt	-7	1	35*	-3	1	>38
C[C@H](NC(=O)[C@H]1[C@H](CO)[C@H]2Cn3c(cccc3=O)[C@H]2N1C(=O)C1CC1)c1ccccc1	1	nt	0	nt	nt	nt	nt
CC1=NN(C)C(=O)C1Cc1c(F)cccc1Cl (stereo not given)	1	7	nt	80*	-2	0	17*
CC(=O)N(CCC(Cc1ccccc1)c1ccc2c(c1)OCO2)Cc1ccccc1F (stereo not given)	nt	-5	1	36*	0	2	>38
CC(CNc1ccccc1O)C(=O)O (stereo not given)	-9	-14	nt	50*	2	3	17*
CCCn1c(=S)[nH]c2cc(OC)c(OC)cc2c1=O	2	-4	-2	-8	-1	0	nt
Cc1cccc(NC(=O)CSc2nc3[nH]ncc3c(=O)n2-c2ccccc2)c1	nt	-5	nt	2	nt	2	nt
O=C1CCCC(O)=C1C(C#Cc1ccccc1)C1=C(O)CCCC1=O	nt	6	-1	30*	-2	4	12*
CCC(=O)OCCNc1cc(Sc2nccn2C)c2nonc2c1[N+](=O)[O-]	nt	4	nt	87*	1	-2	4.8*
O=[N+]([O-])c1ccc(Sc2nc3ccccc3o2)c([N+](=O)[O-])c1	2	15	0	66*	-2	-1	2*
CC(C)NC(=O)N(C)C[C@@H]1OCCCC[C@H](C)Oc2ccc(NC(=O)CCC(F)(F)F)cc2C(=O)N([C@@H](C)CO)C[C@H]1C	1	nt	1	nt	nt	nt	nt
CC(=O)N(c1ccc(Cl)cc1)c1cn(C(C)=O)c2ccccc12	1	5	3	0	1	-1	nt
O=C(c1ccncc1)N1CC2(C1)[C@H](c1ccccc1)[C@@H](CO)N2C(=O)c1ccncc1	0	nt	nt	nt	nt	nt	nt
O=C1C(=O)c2ccccc2C(O)=C1CCCCl	nt	-27	-1	60*	-3	-2	12*
COc1ccc(N(C)C(=O)c2cc3c(s2)-c2c(C)cccc2OC3)c(OC)c1	1	-14	-1	33*	-1	-3	>38
CCCN1C[C@@H](C)[C@H](OC)CN(C)C(=O)c2ccc(NC(=O)c3ccccc3)cc2OC[C@@H]1C	-1	nt	2	nt	nt	nt	nt
COC(=O)C[C@@H]1CC[C@@H]2[C@@H](COc3ccc(NC(=O)c4cnccn4)cc3C(=O)N2C)O1	-1	nt	27	nt	nt	nt	nt
SMILES	TcdB inh	Rv3671c inh	Mtb BioA inh	RecA splice inh	FadD28 FP inh	Mtb UGM inh	GFP chromo cs
O=C(O)CN1C(=O)/C(=C\c2cccc(OC(=O)c3ccco3)c2)SC1=S	1	5	5	31*	-3	3	>38
COc1ccc(-c2csc(/C(C#N)=C\c3ccc(OC)c([N+](=O)[O-])c3)n2)cc1	nt	-4	-4	-3	0	0	nt
COC(=O)C[C@H]1CC[C@H]2[C@@H](COC[C@H](O)CN2C(=O)Nc2ccccc2OC)O1	2	nt	-1	nt	nt	nt	nt
O=C(C[C@H]1CC[C@H]2[C@@H](COC[C@@H](O)CN2CC2CCCCC2)O1)NCc1ccc(Cl)cc1	1	nt	-1	nt	nt	nt	nt
C[C@@H]1CC=C[C@H]2[C@H]1C(=O)N(Cc1ccccc1)[C@H]2c1ccc(C(F)(F)F)cc1	1	-3	-2	37*	-3	-1	>38
COc1ccc(C2CC(=O)Oc3cc(O)ccc32)cc1 (stereo not given)	1	nt	2	nt	-1	nt	nt
Cc1[nH]n(-c2ccccc2)c(=O)c1/C=C1\C=NN=C1c1ccccc1	-2	-27	nt	82*	0	1	7.4*
COc1ccc(C(=O)COC(=O)/C=C/c2ccccc2)cc1	0	6	-1	-1	-1	0	nt
COc1ccc(Cc2ccc(OC)c(N)c2)cc1N	2	-1	-1	nt	-5	1	nt
COC(=O)C[C@@H]1C=C[C@H](NC(=O)c2ccccc2)[C@H](CO)O1	-1	nt	-1	nt	nt	nt	nt
CC(=O)c1ccc(N2CCN(S(=O)(=O)c3c(C(=O)N4CCCCC4)c(C)n(C)c3C)CC2)cc1	1	6	13	1	0	-2	nt
CCCCn1cnc2c(c(-c3ccccc3)c(-c3ccccc3)n2Cc2ccco2)c1=N	3	8	7	28	-4	-1	nt
COc1ccc(NC(=O)N2C[C@@H]3N[C@H](C2)[C@@H]3c2ccc(-c3ccc(OC)cc3)cc2)cc1	0	nt	nt	nt	nt	nt	nt
CN(CCO)c1cc(Sc2nc3ccccc3s2)c2nonc2c1[N+](=O)[O-]	1	-8	0	94*	-4	1	1.4*
COc1ccc(C(C[N+](=O)[O-])c2c(C)[nH]n(-c3ccccc3)c2=O)cc1 (stereo not given)	-1	-159	0	95*	-4	1	5.3*
O=c1cc(-c2ccc(Cl)c(Cl)c2)[nH][nH]1	nt	-57	-2	88*	2	-3	6.6*
COc1ccc(S(=O)(=O)N(C)C[C@H]2Oc3ccc(NC(=O)Nc4cccc5ccccc45)cc3C(=O)N([C@@H](C)CO)C[C@H]2C)cc1	nt	nt	-1	nt	nt	nt	nt
COc1cc(OC)cc(C(=O)N2CCN(C(=O)c3ccc(OC)c(OC)c3)CC2)c1	nt	1	-21	-3	-2	1	nt
CCc1nnc(NC(=O)c2ccc(COc3ccc(C)cc3)o2)s1	nt	6	-4	-2	-1	1	nt
COc1ccc(/C=C/C(=O)c2ccc(O)cc2)cc1COc1ccc(F)cc1	0	-72	-2	36*	-3	1	>38

Source: PubChem BioAssay (several laboratories)
